A selection: hits, their analogues and other compounds. The true share with any hit is near 7.9%.
KB-3-1 tox – kills parental KB-3-1 adenocarcinoma cells. KB-3-1 viability, CellTiter-Glo ATP luminescence, 72 h. Potency, µM (series often up to 46.1 µM), most hits filed as cytotoxic. 1.4% of 400,000 active. AID 1347075; further: nearly all actives have a fitted effect of over 60% in size
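Cytotoxicity in the drug-sensitive parental line KB-3-1 was scored as loss of CellTiter-Glo luminescence following 72 h incubation with compound. Values come from curve fitting of normalized concentration-response data.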
HT1080 IDH1KD tx – toxicity to HT-1080 IDH1 knockdown cells (counter line); Potency, µM (doses to about 46.1 µM), hits mostly cytotoxic; AID 686971; HT-1080 IDH1 knockdown viability, ATP luminescence, 48 h; 2% of 360,000 active
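IDH1KD HT-1080 cells, 750/well, RPMI + 5% FBS; compound pinned after 2 h settling; 48 h, 37 °C; CellTiter-Glo luminescence; % activity normalised to DMSO and no-cell wells; curves fitted, classed by r2 and efficacy.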
SW480 rereplic – DNA re-replication induction in SW480 cells. SW480 DNA re-replication, Hoechst DNA content imaging, 48 h. Potency, µM (top dose mostly 46.1 µM), actives largely listed as activators. 1.8% of 340,000 active; further: nearly all actives have a fitted effect of over 55% in size
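Quantitative HTS format with DMSO vehicle controls; 48 hr drug incubation at 37 C, then 40 min Hoechst staining and scanning imager measurement at 405 nm excitation.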
MCF10A rerep – DNA re-replication induction in MCF 10a cells. MCF 10A DNA re-replication, Hoechst nuclear intensity, 48 h. AID 624296. 2.9% of 350,000 active. Potency, µM (doses to about 46.1 µM), hits mostly activators; further: nearly all actives have a fitted effect of over 50% in size
KB-V1 MDR tox – kills drug-selected multidrug resistant KB-V1 cells. Potency, µM (titrated, usually from 46.1 µM), hits mostly cytotoxic. 3.4% of 400,000 active. AID 1347076. KB-V1 MDR cells viability, CellTiter-Glo, 72 h; further: nearly all actives have a fitted effect of over 60% in size
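Cells of the MDR subline KB-V1 are plated, dosed with compound at multiple concentrations, and incubated 72 h at 37 degrees C; CellTiter-Glo is then added and luminescence read after 10 min.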
HT1080-NT tox – kills 2HG-producing HT-1080-NT fibrosarcoma cells | Potency, µM (titrated, usually from 46.1 µM), actives largely listed as cytotoxic | 1.6% of 360,000 active | HT-1080-NT fibrosarcoma viability, CellTiter-Glo ATP luminescence, 48 h;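 further: NT is the 2HG producing partner of a matched IDH1 knockdown line; nearly all actives have a fitted effect of over 55% in size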
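HT-1080-NT; 750 cells/well; 5% FBS RPMI; 48 h compound, 37 degrees C; CellTiter-Glo luminescence; curve fitting and curve-class assignment.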
A number is an active result; . = inactive; ? = inconclusive; / = not tested or not shown; ! = a repeat was not active. The call rests on the fitted dose curve; in most records, active means well fitted curve in the direction sought with a large enough effect; inconclusive means small, poorly fitted or top-dose-only effect, or another doubt; inactive means no such curve, though single readings can be large; an effect the other way counts as inactive or inconclusive.

SMILES	KB-3-1 tox	HT1080 IDH1KD tx	SW480 rereplic	MCF10A rerep	KB-V1 MDR tox	HT1080-NT tox
COc1ccc(-c2noc(CSc3nnc(C)n3-c3ccc(F)cc3)n2)cc1	.	/	/	/	.	/
Cc1ccc(N=Nc2c(N)nn(-c3ccccc3)c2N)cc1	?	9.2µM	13µM	14.6µM	6.51µM	10.3µM
Cc1cc2ccccc2n1-c1ccc(C(=O)N2CCC(C(=O)NCc3ccc(F)cc3)CC2)s1	.	/	/	/	.	/
CCCn1c(SCC(=O)c2ccc3c(c2)NC(=O)CO3)nc2ccccc21	.	.	.	?	.	?
C#CC(=O)N(c1cccc(OC)c1)C(C(=O)NC1CCCC1)c1cccs1 (centres undefined)	.	40µM	.	.	.	0.25µM
CC(C)CC(=O)c1c[nH]c(C(=O)NCCCn2ccnc2)c1	.	.	.	.	.	.
CCC1=NN(C(=O)c2ccccc2Br)C(O)(c2ccc(Br)cc2)C1 (centres undefined)	.	.	.	.	.	.
C#CC(=O)N(c1ccc(OC)c(OC)c1)C(C(=O)NC1CCCC1)c1cccs1 (centres undefined)	.	0.58µM	?	?	.	0.12µM
O=C(/C=C/c1ccc(Cl)cc1Cl)N(Cc1ccc(Cl)cc1)C1CCS(=O)(=O)C1 (centres undefined)	?	.	.	?	5.8µM	.
Cc1cccc(N2CCN(C(=O)c3ccc4c(c3)c(C)c(C)n4C)CC2)c1C	.	/	/	/	.	/
CN(C)CCCN(C(=O)c1cc(Cl)sc1Cl)c1nc2cc3c(cc2s1)OCO3	.	?	.	?	?	?
O=C(Nc1ccc2c(c1)OCO2)N1CCN(c2cccc(C(F)(F)F)c2)CC1	.	.	.	.	.	.
CC(C)c1ccc(-c2csc3ncnc(N4CCN(C)CC4)c23)cc1	.	21µM	.	?	.	16µM
O=C1c2ccccc2CCC12N=NCC2c1ccc(Cl)cc1 (centres undefined)	.	.	.	.	.	.
O=C(CCCc1ccccc1)NCCc1ccccc1	.	.	.	.	.	.
O=C(NC(=S)NNC(=O)c1ccccc1O)c1ccccc1	?	.	15µM	.	.	?
Cc1nc([N+](=O)[O-])c(Br)n1CC(=O)c1cccc([N+](=O)[O-])c1	.	?	?	21µM	.	.
COc1cccc(-c2nn3c(=O)cc(CN4CCN(S(=O)(=O)c5ccc(C)cc5)CC4)nc3s2)c1	.	/	/	/	.	/
Cc1onc(-c2c(F)cccc2Cl)c1C(=O)c1ccccc1	.	.	.	.	.	.
Clc1cccc(Nc2c3c(nc4ncnn24)CCC3)c1	.	?	.	.	?	.
Cc1ccc(SCCCCN2CCNCC2)cc1	.	.	.	?	.	.
COc1cc2c(cc1NC(=O)CCCCCN1C(=O)CCC1=O)oc1ccccc12	.	.	.	.	7.3µM	.
COc1cc2c(OC(C)=O)c3c(c(-c4ccc5c(c4)OCO5)c2cc1OC)C(=O)OC3	3.3µM!	2.1µM	.	?	?	2.9µM
Cc1ccc(SC2=C[C@@]3(O)CC[C@@H](O)[C@@](Sc4ccc(C)cc4)(C2=O)[C@H]3O)cc1	?	.	/	/	16.4µM	.
CCN1C(c2ccc(F)cc2)=CS/C1=C(/C#N)c1nnc2n1-c1ccccc1SC2	.	.	/	/	.	.
SMILES	KB-3-1 tox	HT1080 IDH1KD tx	SW480 rereplic	MCF10A rerep	KB-V1 MDR tox	HT1080-NT tox
COc1cc(CC(=O)Nc2c(-c3ccccc3)[nH][nH]c2=O)cc(OC)c1	.	.	/	/	.	.
Cc1c(C(=O)Nc2cccc(-c3nc4ccccc4s3)c2)oc2ccccc12	.	/	/	/	.	/
CC1CCc2c(sc(NC(=O)c3cc(-c4ccc(Br)cc4)on3)c2C(N)=O)C1 (centres undefined)	.	/	/	/	?	/
Cc1ccc(S(=O)(=O)Cc2sc3ccccc3[n+]2C)cc1	.	.	.	.	21µM	.
COc1ccc(C(=O)C(=NNc2ccccc2)c2ccc(OC)cc2)cc1	.	.	.	.	.	.
COc1ccc(C(=O)Nc2ccc(C(=O)Nc3nccs3)cc2)cc1[N+](=O)[O-]	?	.	10µM	.	.	.
Cc1cccc(N2C(=O)CSC23C(=O)N(CC(=O)NCCc2ccccc2)c2ccccc23)c1 (centres undefined)	.	/	/	/	.	/
COc1ccc(-n2nc(C(=O)NCC(=O)Nc3cc(OC)c(OC)c(OC)c3)c3ccccc3c2=O)cc1Cl	.	.	.	23µM	.	.
Cc1ccc(NC(=O)[C@H](NC(=O)[C@@H]2Cc3ccccc3CN2)c2ccccc2)cc1C	.	.	.	26µM	.	.
CC(C)C[C@@H]1COc2cc(N3CC[C@H](O)C3)ccc2S(=O)(=O)N1	.	.	/	/	.	.
O=c1c2c3c(sc2nnn1Cc1ccc(F)cc1)CCCC3	.	/	/	/	.	/
O=C(NCCc1ccccc1)c1ccc(NC(=O)c2cccnc2)cc1	.	?	.	.	.	?

Bioassay records as filed in PubChem BioAssay.
